ChEMBL document CHEMBL4513216, “Probing the Open Global Health Chemical Diversity Library for Multistage-Active Starting Points for Next-Generation Antimalarials” (ACS Infect Dis, 2020)
In all, about 69,000 compounds went through this assay and about 8,600 (12%) showed an effect of 50% or more. The sample holds strong results, similar compounds and a random draw of the others, so the mix is not that of the screen.

test system: Plasmodium berghei; experiment: Screen against P. berghei liver stage (PbLuc), transformed with Luciferase, at 10uM; format: functional, HepG2; conditions: tested at 10 uM

Compound	INHIBITION
CC(C)N(C)[C@@H]1CCN(Cc2nccs2)[C@H]1Cc1ccncc1	24.6%
CCNC(=O)CN1CCCC(c2ccc(C(=O)O)cc2)C1 (configuration not stated)	45%
Cc1ccc(CN2CCO[C@H]3[C@H](OCc4cccnc4)CC[C@@H]32)o1	56.4%
Cn1cc(N2CC3(CCN(Cc4cccs4)CC3)OCC2=O)cn1	-34.9%
CC(=O)N(Cc1ncc(C)o1)C1CCN(Cc2ccc(F)c(F)c2)C1 (configuration not stated)	68.9%
c1cnc(N2CC3(CCN(Cc4ccncc4)C3)C2)nc1	11.3%
CC(C)c1nccc(-c2nccn2CCN(C)S(C)(=O)=O)n1	-21.9%
Cc1cnn(CC(=O)N2CCC3(CCC(=O)N(C4CCCC4)C3)CC2)c1	39.1%
Cc1cncnc1C1CCN(C(=O)CN(C)C)CC1	-15.1%
Cc1nc(C2CCCNC2)cc(N(Cc2c(C)nn(C)c2C)C2CC2)n1 (configuration not stated)	-21.5%
CN(Cc1nc(N)c2ccccc2n1)CC1CCCN1c1cccnn1 (configuration not stated)	11.8%
COCCN(C)C[C@H]1C[C@H](CO)CN(C(=O)c2ccc(=O)n(C)c2)C1	50.7%
N#Cc1cccnc1NCc1cccnc1N1CCCCC1	51.7%
CCc1n[nH]c(C2CN(Cc3nnc(C4CC4)n3C)CCO2)n1 (configuration not stated)	-17.5%
O=C(NC1CCC1)C1=NOC2(CCN(Cc3ccco3)C2)C1 (configuration not stated)	64.9%
O=C(NCCc1ccccc1)N1CC[C@@H]2CNS(=O)(=O)[C@@H]2CC1	23.1%
CCN1CCCC(CN(C)c2nccc(-c3ccc(C)nc3C)n2)C1 (configuration not stated)	76.7%
O=C(Cc1ccc(F)cc1)NCCNc1cc(N2CCCC2)cnn1	34.6%
CC(C)c1noc(C(C)N2CCC(c3nc4ccccc4[nH]3)CC2)n1 (configuration not stated)	36.5%
O=C(NCC1CC1)[C@@H]1CCO[C@@H]2CCN(CCc3ccccc3)C[C@H]21	47.1%
O=C1C[C@H]2[C@@H](CCN2C(=O)Cc2ccccc2)N1Cc1cccnc1	-6.05%
O=C1N(Cc2cccc(Cl)c2)CCC12CCCNC2 (configuration not stated)	-15.9%
CN(CCCNC(=O)C1CCCN(C(N)=O)C1)S(C)(=O)=O (configuration not stated)	19.8%

Compound	INHIBITION
Cc1nccn1CCCC(=O)N1CCC(N(C)c2cccnn2)CC1	12.7%
Cc1cc(C(=O)Nc2ccc3c(ccn3CCN3CCOCC3)c2)on1	12.8%
Cc1cnn(CC(C)NCc2csc(-c3ncccn3)n2)c1 (configuration not stated)	-3.2%
C[C@H]1CN(C)C[C@@]12COCCN(C(=O)Cc1ccccc1)C2	-21.7%
COCCCN1C(=O)CC[C@H]2CN(c3cnc4ccccc4n3)CC[C@H]21	28.5%
Cc1cccc(C2CCCCCN2C(=O)c2cn(CC(N)=O)nn2)c1 (configuration not stated)	-15.245%
COc1cccc2c1OCC(CNc1ccc(C)nn1)C2 (configuration not stated)	42.7%
c1cnc(N2CCCC3(CCN(CC4CCOC4)CC3)C2)nc1 (configuration not stated)	-19.1%
CCc1nncn1CCNC(=O)N1CCCC(Cc2nccn2C)C1 (configuration not stated)	17.6%
O=C1CC(c2ccc(O)cc2)c2c(n3ccsc3nc2=O)N1 (configuration not stated)	2.66%
O=C(O)CCn1ccc(=O)c2cc(F)ccc21	38.1%
COc1ncc(CN2CCC3(CCNC(=O)CC3)CC2)cn1	39.5%
COc1cccc(CCCNC(=O)N2CCC(O)(C(F)(F)F)C2)c1 (configuration not stated)	41.4%
Cc1c(C(C)N)cnn1-c1cccc2ccccc12 (configuration not stated)	7.24%
CN(Cc1cccs1)C1CCC[C@@H]2CN(C(N)=O)C[C@H]12 (some centres not stated)	39.3%
Cc1cc(N2CCOC(c3ccncn3)C2)ncn1 (configuration not stated)	26.7%
CC(=O)N(C)CCc1nc(-c2cc(C(N)=O)co2)cs1	-91.4%
CC(=O)OC1CN(c2nc3c(C(F)(F)F)cccc3s2)C1	-107%
CN(c1ncc(C(=O)NCc2ccccc2)c(N)n1)C1CCCCC1	63.6%
CN(Cc1ccccc1C#N)C1CCN(CCc2ccccn2)CC1	-52.5%
COC(=O)CC(c1cccc(OC(F)F)c1)c1oc(C)cc(=O)c1O (configuration not stated)	21.5%
O=C1C[C@H]2[C@@H](CCN2C(=O)c2ccc[nH]2)N1CCN1CCCC1	47.9%
O=C(c1ccsc1)N1CCO[C@@H]2CN(Cc3nccs3)C[C@@H]2C1	42.1%

Compound	INHIBITION
Cc1ccc(-c2nc(CN3CCN(CC(=O)N(C)C)CC3)cs2)o1	15.3%
CCCC1CN(CCOC)C(=O)c2cccnc2O1 (configuration not stated)	26.8%
CC(=O)N[C@@H]1CN(Cc2oc3ccccc3c2C)C[C@H]1c1ccc(C)o1	37.7%
CCCc1nnc(N2CCC3(CCC(=O)N(C)C3)CC2)o1	47.2%
Cc1nc(N2CCCC2)nc2c1CN(C(=O)N1CCOCC1)CC2	34.9%
CCc1onc(C)c1C(=O)N1CCC(c2cc3ncccc3cn2)CC1	17.1%
CCC[C@H]1CN(Cc2ccc(N(C)C)nc2)C[C@@H]1NS(=O)(=O)CC	46.6%
Cc1cnn(C2CCN(Cc3ccccc3)C2)c1N (configuration not stated)	56.1%
CCc1cc(N2CCC(N[C@@H]3CS(=O)(=O)C[C@H]3O)CC2)nc(N(C)C)n1	35.3%
O=c1cc2c(nn1CN1CCN(c3ccccc3)CC1)CCCC2	38.9%
CCc1ncc2c(n1)CN(Cc1nc(-c3ccccn3)no1)CC2	47.1%
Cc1csc(C2(NC(=O)CCc3ccncc3)CCCC2)n1	20%
CCn1cnnc1C1CCN(C(=O)COc2ccccc2)CC1	53%
Cc1ccc(Cn2nc(C)c3c(C(=O)O)c(Cl)c(C4CC4)nc32)cc1	31.7%
O=C(Nc1ccccc1)N1CCn2c(nnc2C2CCCN2)C1 (configuration not stated)	46.6%
c1csc(-c2noc(CCCN3CCCC3Cn3cccn3)n2)c1 (configuration not stated)	39.8%
COc1cc(OC)cc(-c2cc(N)on2)c1	12.8%
O=C(N1CCCC(n2cncn2)C1)C1(c2cccc(F)c2)CC1 (configuration not stated)	23.7%
CCCNC(=O)Cn1nc(C(C)C)c2cnn(C(C)(C)C)c2c1=O	-7.35%
c1cnn(CCNCc2nnc(C3CC3)o2)c1	53.5%
CC(C)C(=O)N1CCC2(CCCN(CCOc3ccccc3)C2)C1 (configuration not stated)	-4.27%
O=C(O)c1cccc(N2CCC(Oc3cccc(F)c3)CC2)n1	35%
COc1cccc2c1OCC(NCCCOc1cccnc1)C2 (configuration not stated)	14%

Compound	INHIBITION
CC(c1ncc(-c2ccccc2)o1)N1CCN(C(=O)N(C)C)CC1 (configuration not stated)	48.2%
CCC(=O)Nc1ccc2c(c1)CN(C(=O)c1ccco1)CC2	-46.6%
CC(O)CN1CCN(C(=O)c2sccc2C2CC2)CC1 (configuration not stated)	-1.14%
CCn1cc(-c2cc(-c3ccn(C)c3)nc(N)c2C#N)cc1C#N	81.1%
COc1cccc(-c2n[nH]c3c2CN(C(=O)c2cc(C)n(C)n2)CC3)c1	36.6%
O=C1CCC(c2ccc(Cl)cc2)=NN1CN1CCSCC1	6.34%
Cc1noc(C)c1C(=O)NCC(C)N1CCc2ccccc21 (configuration not stated)	13.6%
Cc1ncc2c(n1)CN(CC(=O)Nc1ccc(Cl)cn1)CC2	46.2%
Cn1cncc1CN1CCC(O)(Cn2nc(-c3cccs3)oc2=O)CC1	38.7%
CNc1cc(C)nc(NC2CCCN(C3Cc4ccccc4C3)C2)n1 (configuration not stated)	79.4%
CN(C)C(=O)c1nn(C)c2c1CN(Cc1ccc(F)cc1)C2	31.7%
Cc1ccc(-c2nc(CN3CCn4c(nnc4C4CC4)C3)no2)cc1	24.7%
COC1COC2(CCN(Cc3ccc4c(c3)OCO4)CC2)C1 (configuration not stated)	-39.3%
O=S(=O)(NCC(O)c1ccoc1)c1ccc(Cl)s1 (configuration not stated)	46.1%
O=C(NS(=O)(=O)c1c(Cl)cccc1Cl)c1cccc2c1OCCO2	12.3%
Cc1nc(CN(C)c2nc3c(cnn3C(C)(C)C)c(=O)[nH]2)cs1	36.2%
Cc1cc(C)n(C2CCCN(C(=O)c3cccc(F)c3F)C2)n1 (configuration not stated)	33%
CC(C)C(=O)Nc1ccc(C(O)Cn2nc(-c3cccs3)oc2=O)cc1 (configuration not stated)	8.9%
Cc1ccc(S(=O)(=O)NC[C@H]2OC[C@@H](NCc3ccncc3)[C@@H]2O)cc1	53.2%
CC(C)c1nc(CNc2ccc(CNS(C)(=O)=O)cc2)cs1	-72.8%
Cc1cnc(CN2CCCC(c3cc(C)[nH]n3)C2)cn1 (configuration not stated)	35.9%
CCc1ncc(C(=O)N(C)C2Cc3ccccc3C2)cn1	-98.6%
CSCc1noc(CNC(=O)C2CCN(C(C)C)CC2)n1	8.51%

Compound	INHIBITION
O=C(NCC1CC1)[C@H]1CN(Cc2nccs2)C[C@H]2OCC[C@@H]12	17.7%
Cc1ncc(CN(C)C(=O)Nc2cccc(N3CCOC3=O)c2)s1	28%
N#Cc1c(F)cccc1N1CCC(NS(=O)(=O)c2cccs2)CC1	24%
Cc1nn(C)c2nc(N(CCN(C)C)CC3CCCO3)sc12 (configuration not stated)	35.3%
COC(=O)c1cccn1C1CCN(Cc2ccccc2)CC1	56.1%
Cc1nc(C)c(CN2CCOC[C@H](Oc3ccc(S(C)(=O)=O)cc3)C2)s1	26.4%
Cc1nc(CN2CCC3(CCCN(Cc4cccnc4)C3)C2=O)cs1 (configuration not stated)	36.2%
CNC(=O)COc1ccccc1CNC1CCc2ncnn2C1 (configuration not stated)	63.6%
Cc1noc(C)c1CN1CC2(CCCCN2C)CC1=O (configuration not stated)	39.3%
CCOc1ccc(Br)cc1S(=O)(=O)N(CC)Cc1ccc(N(C)C)cc1	61.5%
CCCC(=O)N1CCCCC1c1nccc(C)n1 (configuration not stated)	20.8%
CCN(CC)C(=O)N1CCN(C2=NCC(C)S2)CC1 (configuration not stated)	65.7%
CCOC(=O)C1(CCOC)CCN(Cc2nccn2CC)CC1	28.7%
CC(Cn1cccn1)C(=O)N1CCC(Nc2cccnn2)CC1 (configuration not stated)	53.7%
CCc1cc(C(=O)N2CCCC(c3[nH]ncc3S(C)(=O)=O)C2)no1 (configuration not stated)	24.8%
CC(C)NC(=O)c1nnn(-c2ccc(F)cc2)c1C1CC1	-38.2%
Cc1cc(C)nc(N2CCC(C(=O)Nc3n[nH]c(C)n3)CC2)n1	47.3%
Cn1ccnc1C(=O)NC[C@H]1OC[C@@H]2CCN(S(C)(=O)=O)C[C@@H]21	52.1%
Cc1ccc(-c2nc(CC(=O)NCC3CCOC3)cs2)o1 (configuration not stated)	71.2%
CN(c1ccc(C(N)=O)nn1)C1CCC1	-8.73%
